Compound activity from PubChem BioAssay.
Shown are actives, neighbours in structure and some others; about 4.1% of the full set was active somewhere.
ALR H2O2 inh: human ALR oxidase inhibition via reduced H2O2 | inhibition, % (no concentration beside the values) | purified ALR, DTT oxidation, H2O2 HRP-luminol luminescence | AID 485317 | P55789 | 3.8% of 290,000 active;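 active means mean replicate inhibition above about 79%, with every replicate also reaching it, limit read from the data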
Target sequence (P55789 whole entry, looked up): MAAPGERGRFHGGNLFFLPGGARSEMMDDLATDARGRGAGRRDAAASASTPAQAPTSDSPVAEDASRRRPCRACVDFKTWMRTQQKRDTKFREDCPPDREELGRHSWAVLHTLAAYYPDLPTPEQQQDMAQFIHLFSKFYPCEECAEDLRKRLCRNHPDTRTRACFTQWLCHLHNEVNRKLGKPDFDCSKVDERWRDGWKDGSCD
IDE cell activ: IDE (human) activation, cell-based. HEK cells, FAbeta-B cleavage, fluorescence polarization; 0% vehicle, 100% cell-free pure enzyme wells. activation, % at 5.96 µM. AID 493087. 0.073% of 340,000 active;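 active means activation above the mean of all tested compounds plus 3 SD, set per screening campaign, cut at about 17% in these data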
PolyA inhibitor: blocks polyadenylation in yeast reporter cells | S. cerevisiae SKY197-pL101 polyadenylation reporter, beta-gal luminescence; efflux-impaired pdr1/pdr3 knockout yeast; score 100 = 6 SD above DMSO | activity score, % at 12 µM | 0.02% of 300,000 active;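 active means lowest replicate activity score at least 50, where 100 means six control SD above control mean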;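 further: yeast exposed to compound for 9 h at 30 °C; higher score means more reporter readthrough which indicates perturbed polyadenylation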
IDE cell inh: cellular human IDE inhibition; P14735; HEK cells, FAbetaB cleavage, fluorescence polarization; inhibition, % at 5.59 µM; 0.41% of 320,000 active; AID 434962;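 active means percent inhibition above the average of all tested compounds plus 3 SD, set per screening campaign, cut at about 16% in these data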;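 further: IDE supplied by intact live HEK cells; FP after avidin binding of uncleaved biotin substrate so inhibition keeps polarization high; 0% = DMSO wells and 100% = 60 µM reference IDE inhibitor Ii1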
PfM18AAP inh: PfM18AAP enzyme inhibition; 1.2% of 290,000 active; recombinant PfM18AAP, H-Glu-NHMec fluorogenic cleavage; inhibition, % at 7.35 µM; AID 1822;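 active means inhibition above the campaign mean inhibition over all tested compounds plus 3 SD, cut at about 28% in these data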;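 further: 0% = plate median of test compound wells and 100% = 2 mM ZnCl2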
CaV13 ICDI inh: Disruptors of the CACNA1D IQ motif to Ca2+-dependent inactivation inhibitor domain association, primary screening, Förster resonance energy transfer in intact living …. HEK cells, CFP/YFP FRET ICDI-IQ, plate reader, 10 min; percent FRET-ratio fall versus neutral wells. inhibition, % at 12.3 µM. 0.098% of 340,000 active. AID 743397;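 active means mean replicate inhibition of at least 30% and at least 1% of replicates passing that level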;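 further: 0% = median of the neutral control wells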
Numbers without * were called inactive.

CCOc1ccc(NC(=O)CSc2nccn2C)cc1 was read as ALR H2O2 inh 99*, IDE cell activ 5, PolyA inhibitor -4, IDE cell inh 3, PfM18AAP inh 2 and CaV13 ICDI inh -6.
Screening COc1cc(/C=N/NC(=O)CCn2nc(C)cc2C)ccc1O returned IDE cell activ 4, PolyA inhibitor -15, IDE cell inh 1, PfM18AAP inh 3 and CaV13 ICDI inh -4.
For CCn1c(=O)cc(SCC(=O)NCc2ccco2)c2ccccc21 the results were ALR H2O2 inh 4, IDE cell activ 0, PolyA inhibitor -7, IDE cell inh -1, PfM18AAP inh -1 and CaV13 ICDI inh -3.
Cc1ccc(NS(=O)(=O)c2cc([N+](=O)[O-])ccc2NNC(=S)Nc2cccc(Cl)c2)c(C)c1 was read as ALR H2O2 inh 15, IDE cell activ 5, PolyA inhibitor -19, IDE cell inh 2 and PfM18AAP inh 32*.
Screening Cc1noc(C)c1C(=O)Nc1nc2ccccc2s1 returned IDE cell activ -2 and CaV13 ICDI inh -7.
Screening Cc1ccc(C(=O)N2CCCC(Nc3ccc(C)c(C)c3)C2)c(=O)[nH]1 (centres undefined) returned ALR H2O2 inh 0, IDE cell activ 6, PolyA inhibitor -1, IDE cell inh -4, PfM18AAP inh -9 and CaV13 ICDI inh -12.
`CCN1CC(c2ccccc2)C(c2ccc(Cl)cc2)=N1` (centres undefined) gave ALR H2O2 inh 95*, IDE cell activ -2, PolyA inhibitor -25, IDE cell inh -1, PfM18AAP inh -4 and CaV13 ICDI inh -2.
Screening Cn1c(N)c(C(=O)COC(=O)CNC(=O)c2ccc(Cl)cc2Cl)c(=O)n(C)c1=O returned IDE cell activ 3, IDE cell inh 2 and CaV13 ICDI inh -5.
`CCOC(=O)c1c(-c2cccc(C)c2)csc1NC(=O)C1CC=CCC1C(=O)O` (centres undefined) gave ALR H2O2 inh 98*, IDE cell activ 5, PolyA inhibitor -8, IDE cell inh 1, PfM18AAP inh -16 and CaV13 ICDI inh -7.
`O=C(CSc1ncnc2nc[nH]c12)c1ccc([N+](=O)[O-])cc1` gave ALR H2O2 inh 93*, IDE cell activ 2, PolyA inhibitor 3, IDE cell inh -7, PfM18AAP inh -7 and CaV13 ICDI inh -5.
For O=C(c1ccc(Cl)nc1)N1CCN(C/C=C/c2ccccc2)CC1 the results were ALR H2O2 inh 6, IDE cell activ 1, PolyA inhibitor -5, IDE cell inh 4, PfM18AAP inh 0 and CaV13 ICDI inh 7.
`Nc1nc(N2CCN(c3ccc(F)cc3)CC2)n[nH]1` gave ALR H2O2 inh 98*, IDE cell activ 3, PolyA inhibitor 14, IDE cell inh 3, PfM18AAP inh 9 and CaV13 ICDI inh -5.
CCOC(=O)C1CCN(Cc2cnc(Oc3ccc(Cl)cc3C)s2)CC1 was read as ALR H2O2 inh -2, IDE cell activ 1, PolyA inhibitor -47, IDE cell inh 3, PfM18AAP inh -2 and CaV13 ICDI inh -4.
For O=C1CN2Cc3c(ccc(Cl)c3Cl)N=C2N1 the results were ALR H2O2 inh 2, PolyA inhibitor -4 and IDE cell inh 5.
Screening N#CCC(=O)N/N=C/c1cccc(Oc2ccccc2)c1 returned ALR H2O2 inh -3, IDE cell activ -5, PolyA inhibitor -7, IDE cell inh 4, PfM18AAP inh 30* and CaV13 ICDI inh -4.
Screening CCN(CC)c1ccc(NS(=O)(=O)c2cn(C)c(=O)n(C)c2=O)c(C)c1 returned ALR H2O2 inh 99*, IDE cell activ 8, PolyA inhibitor -12, IDE cell inh -2, PfM18AAP inh -11 and CaV13 ICDI inh -3.
Screening O=C(NCCCN1CCOCC1)c1cc2c(s1)CSC2 returned ALR H2O2 inh 99*, IDE cell activ 2, PolyA inhibitor 4, IDE cell inh 1, PfM18AAP inh 2 and CaV13 ICDI inh -6.
CCN(CCNC(=O)C1CCN(Cc2nc(-c3cccc(Cl)c3)oc2C)CC1)c1ccccc1 was read as ALR H2O2 inh 99*, IDE cell activ 8, PolyA inhibitor 2, IDE cell inh -1, PfM18AAP inh 10 and CaV13 ICDI inh -4.
Screening CCOC(=O)c1cc2c(=O)n3cccc(C)c3nc2n(CC(C)C)c1=NC(=O)c1ccco1 returned ALR H2O2 inh -4, IDE cell activ 6, PolyA inhibitor 10, IDE cell inh -3, PfM18AAP inh 18 and CaV13 ICDI inh 44*.
O=C(CSc1nnc(Cc2ccccc2)n1-c1ccccc1)NNC(=O)Cc1ccccc1 was read as ALR H2O2 inh 98*, IDE cell activ -4, PolyA inhibitor 7, IDE cell inh 4, PfM18AAP inh -19 and CaV13 ICDI inh -6.
Screening Cc1ccc(S(=O)(=O)NNC(=O)C2CC=CCC2C(=O)O)cc1 (centres undefined) returned ALR H2O2 inh 44, IDE cell activ 1, PolyA inhibitor -12, IDE cell inh 3, PfM18AAP inh 1 and CaV13 ICDI inh -7.
O=C(CCc1c[nH]c2ccccc12)NCC1COc2ccccc2O1 (centres undefined) was read as ALR H2O2 inh 12, IDE cell activ -2, PolyA inhibitor 13, IDE cell inh 5, PfM18AAP inh -5 and CaV13 ICDI inh 0.
`O=C(c1cc(COc2ccc(F)cc2Cl)on1)N(CCO)Cc1cccs1` gave ALR H2O2 inh -1, IDE cell activ -1, PolyA inhibitor 35, IDE cell inh 10, PfM18AAP inh -4 and CaV13 ICDI inh -5.
Screening N#Cc1cc(-c2ccccc2)oc1/N=C/c1ccccc1O returned ALR H2O2 inh 97*, IDE cell activ 8, PolyA inhibitor -12, IDE cell inh 5, PfM18AAP inh 16 and CaV13 ICDI inh -3.
N=C(N)SCc1nc2ccccc2c(=O)n1-c1ccccc1 was read as ALR H2O2 inh 98*, IDE cell activ -3, PolyA inhibitor 15, IDE cell inh -2, PfM18AAP inh 6 and CaV13 ICDI inh -3.
For CCCC(=O)Nc1nc2ccc(S(N)(=O)=O)cc2s1 the results were ALR H2O2 inh 99*, IDE cell activ 3, PolyA inhibitor -10, IDE cell inh -4, PfM18AAP inh 1 and CaV13 ICDI inh -6.
For CC(=O)Nc1ccc(NC(=O)CSc2ccc(C)cc2)cc1 the results were ALR H2O2 inh 15, IDE cell activ 2, PolyA inhibitor 8, IDE cell inh -4, PfM18AAP inh 3 and CaV13 ICDI inh -3.
`Nc1ccc2c(c1)-c1ccccc1S(=O)(=O)N2` gave ALR H2O2 inh 100*, IDE cell activ 1, PolyA inhibitor -16, IDE cell inh 5, PfM18AAP inh 19 and CaV13 ICDI inh -13.
Cc1cc(C)n(CCC(=O)N/N=C/c2ccc(O)cc2)n1 was read as ALR H2O2 inh 99*, IDE cell activ -1, PolyA inhibitor -13, IDE cell inh 1, PfM18AAP inh 5 and CaV13 ICDI inh -7.
